High-throughput results as filed in PubChem.
TDP1 cell noCPT – qHTS for Inhibitors of human tyrosyl-DNA phosphodiesterase 1 (TDP1): qHTS in cells in absence of CPT; DT40 Tdp1-/- hTDP1 cells, no CPT, ATP luminescence, 48 h; Potency, µM (titrated, usually from 46.2 µM), without a hit: at the top dose activity change, negative = growth inhibition, most hits filed as inhibitors; 15% of 420,000 active; note: % is set by controls: 0 for no effect and ±100 for the full control effect; nearly all actives have a fitted effect of over 55% in size
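Luminescent ATP content (CellTiter-Glo) served as the growth readout. Knockout chicken DT40 cells expressing human TDP1 were exposed to compounds without camptothecin for a minimum 48 hr at 37 °C.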
HepG2 tox – counter-screen for TGF-b inhibitors: cytotoxicity in HepG2 cells | HepG2 CAGA-GFP viability, ATP luminescence, 18 h | Potency, µM (titrated, usually from 46.1 µM), without a hit: top-dose activity change, negative = cytotoxicity, actives largely listed as cytotoxic | 0.76% of 410,000 active | AID 588856
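HepG2 CAGA-GFP cells (1000/well, DMEM with 1% FBS) received compound, then TGF-beta at 500 pg/mL final, and were incubated 18 hours at 37 degrees C. Viability was read by CellTiter-Glo luminescence. Media-only wells were set as complete cell-killing and DMSO as no toxicity.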
TDP1 cell CPT – DT40-hTDP1 cell growth loss with CPT | chicken DT40 Tdp1-/-;hTDP1 cells + 20 nM CPT, ATP luminescence, 48 h | Potency, µM (series often up to 46.2 µM), for the others: at the top dose activity change, negative = growth inhibition, hits mostly inhibitors | 12% of 420,000 active; note: % is set by controls: 0 for no effect and ±100 for the full control effect; nearly all actives have a fitted effect of over 55% in size
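Cell growth measured by CellTiter-Glo luminescence after a minimum 48 h, 37 C compound exposure with 20 nM CPT in Tdp1-knockout DT40 cells stably expressing hTDP1, seeded 400/well; qHTS titration format.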
HT1080 IDH1KD tx – HT-1080 IDH1 knockdown cell toxicity (counter line); HT-1080 IDH1 knockdown viability, ATP luminescence, 48 h; Potency, µM (series often up to 46.1 µM), for inactives: at the highest dose activity, negative = toxicity, actives largely listed as cytotoxic; 2% of 360,000 active; AID 686971;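 note: 0% = DMSO wells and -100% = cell-free medium wells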
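After a 2 h attachment period, IDH1KD HT-1080 cells took pin-transferred compound for 48 h at 37 °C; ATP-based luminescence after 10 min room-temperature reagent incubation reported viability.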
TGFb inhibitor – blocks TGF-b signaling. HepG2 CAGA-GFP TGF-b/SMAD3 reporter, GFP fluorescence, 18 h; TGF-beta stimulated, 500 pg/mL final. Potency, µM (highest dose often 46.1 µM), without a hit: at the highest dose activity, negative = inhibition, most hits filed as inhibitors. 1.2% of 410,000 active; note: % is set by controls: 0 for no effect and ±100 for the full control effect; nearly all actives have a fitted effect of over 65% in size
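Using HEPG2 CAGA-GFP reporter cells at 1000 cells/well, we pinned test compounds, stimulated with recombinant TGF-beta (500 pg/mL final) and measured total well GFP after 18 h.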
HT1080-NT tox – kills 2HG-producing HT-1080-NT fibrosarcoma cells. Potency, µM (titrated, usually from 46.1 µM), for the others: at the top dose activity, negative = less viability, hits mostly cytotoxic. 1.6% of 360,000 active. AID 686970. HT-1080-NT fibrosarcoma viability, CellTiter-Glo ATP luminescence, 48 h;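 note: NT is the 2HG producing partner of a matched IDH1 knockdown line; 0% = DMSO-treated cells and -100% = media-only wells without cells; nearly all actives have a fitted effect of over 55% in size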
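A 48-hour cytotoxicity screen used HT-1080-NT cells plated 2 hours before compound delivery. ATP-based CellTiter-Glo luminescence measured viability, normalized to DMSO and no-cell controls.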
* marks the source's active call; other numbers are inactive results. Hits are enriched below; roughly 17% of the tested compounds scored in any of these assays. Calls come from the whole dose curve; as a rule, active = well fitted curve in the direction sought with a large enough effect; inconclusive = small, poorly fitted or top-dose-only effect, or another doubt; inactive = no such curve, though single readings can be large; an effect the other way counts as inactive or inconclusive. Potency is the fitted concentration of half-maximal effect.

Results for Cc1sc2ccccc2[n+]1CCC[n+]1c(C)sc2ccccc21 ?
TDP1 cell noCPT: 1.8µM*; HepG2 tox: -38%; TDP1 cell CPT: 2µM*; TGFb inhibitor: 11µM*

Results for Cc1cccn2c(=O)c3cc(C(=O)NCc4cccnc4)c(=N)n(CC4CCCO4)c3nc12 (centres undefined) ?
TDP1 cell noCPT: inconclusive; HepG2 tox: -25%; TDP1 cell CPT: 9%; HT1080 IDH1KD tx: 14%; TGFb inhibitor: 4%; HT1080-NT tox: 0%

What do the screens show for `CC1CCCN(C(=O)CSc2nc3ccccc3o2)C1` (centres undefined)?
TDP1 cell noCPT: -7%; HepG2 tox: -18%; TDP1 cell CPT: -10%; HT1080 IDH1KD tx: -2%; TGFb inhibitor: 2%; HT1080-NT tox: -1%

How did CN(C)NC(=S)Nc1cccc(C(F)(F)F)c1 do in these assays?
TDP1 cell noCPT: -4%; HepG2 tox: -27%; TDP1 cell CPT: 16%; HT1080 IDH1KD tx: 3%; TGFb inhibitor: -6%; HT1080-NT tox: 12%

What do the screens show for `CCOc1cc(C(N)=O)cc(Br)c1OC`?
TDP1 cell noCPT: 16µM*; HepG2 tox: -1%; TDP1 cell CPT: 23µM*; HT1080 IDH1KD tx: 10%; TGFb inhibitor: 0%; HT1080-NT tox: -4%

What do the screens show for `C=CCN1C(=O)S/C(=C/c2ccc(Sc3nc4ccccc4[nH]3)o2)C1=O`?
TDP1 cell noCPT: 21µM*; HepG2 tox: -36%; TDP1 cell CPT: 23µM*; HT1080 IDH1KD tx: inconclusive; TGFb inhibitor: 20µM*; HT1080-NT tox: -17%

Results for CCn1c(-c2cccc(OC)c2)nc2cc(NC(C)=O)cc(C(=O)N(C)CC3COCCO3)c21 (centres undefined) ?
TDP1 cell noCPT: -17%; TDP1 cell CPT: 2%

Results for O=C(O)CCc1ccc(-c2ccc(Cl)cc2)o1 ?
TDP1 cell noCPT: -1%; HepG2 tox: -5%; TDP1 cell CPT: -14%; HT1080 IDH1KD tx: -1%; TGFb inhibitor: 16%; HT1080-NT tox: -3%

How did Cn1c(=O)oc2cc(S(=O)(=O)CCC(=O)NCc3ccc(Cl)cc3)ccc21 do in these assays?
TDP1 cell noCPT: -11%; HepG2 tox: 2%; TDP1 cell CPT: -5%; TGFb inhibitor: -5%

What do the screens show for `Cc1cc(C)cc(NC(=O)C(=O)NCC(c2cccnc2)N2CCN(c3ccccc3)CC2)c1` (centres undefined)?
TDP1 cell noCPT: 16µM*; HepG2 tox: 10%; TDP1 cell CPT: 21µM*; TGFb inhibitor: 15%

How did COc1cc2c(cc1NC(=O)COC(=O)[C@@H](NS(=O)(=O)c1cccc(Cl)c1)C(C)C)oc1ccccc12 do in these assays?
TDP1 cell noCPT: 16µM*; HepG2 tox: -36%; TDP1 cell CPT: inconclusive; HT1080 IDH1KD tx: -19%; TGFb inhibitor: inconclusive; HT1080-NT tox: -7%

Results for OC(COc1cccc2ccccc12)CN1CCN(c2ccccc2)CC1 (centres undefined) ?
TDP1 cell noCPT: inconclusive; HepG2 tox: -31%; TDP1 cell CPT: 18µM*; HT1080 IDH1KD tx: -2%; TGFb inhibitor: -15%; HT1080-NT tox: -23%

Results for CC(Sc1nnc(-c2cccs2)n1N)C(=O)NCC1CCCO1 (centres undefined) ?
TDP1 cell noCPT: 5%; HepG2 tox: 2%; TDP1 cell CPT: -15%; HT1080 IDH1KD tx: 21%; TGFb inhibitor: 2%; HT1080-NT tox: 15%

How did Cc1cc(/C=N/NC(N)=S)c(C)n1-c1ccc(Cl)c(Cl)c1 do in these assays?
TDP1 cell noCPT: 3.7µM*; HepG2 tox: -67%; TDP1 cell CPT: 2.6µM*; HT1080 IDH1KD tx: inconclusive; TGFb inhibitor: inconclusive; HT1080-NT tox: -4%
